Test results published in PubChem BioAssay (NCI).
This is part of a sample that, as a whole, favours compounds with a hit. Of some 83,000 tested, about 20% had one in any assay.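 Assay: single dose, 48 h. Readout: percent growth (0 = no net growth; negative = cell death). Active: <10.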 Active and inactive are the calls of the source.

Key:
Experiment in all cases: NCI-60 one-dose screen, 48 h (100 = growth as untreated, 0 = no growth, -100 = all killed)
Settings in all cases: 10 µM unless noted
DU-145 prostate = test system: DU-145 prostate
K-562 leukemia = test system: K-562 leukemia
MALME-3M melanoma = test system: MALME-3M melanoma
RXF 393 renal = test system: RXF 393 renal
SF-268 CNS = test system: SF-268 CNS
SF-295 CNS = test system: SF-295 CNS
SF-539 CNS = test system: SF-539 CNS
UACC-257 melanoma = test system: UACC-257 melanoma
M14 melanoma = test system: M14 melanoma
HCT-15 colon = test system: HCT-15 colon
HT29 colon = test system: HT29 colon
SNB-75 CNS = test system: SNB-75 CNS
SNB-19 CNS = test system: SNB-19 CNS
U251 CNS = test system: U251 CNS
PC-3 prostate = test system: PC-3 prostate
SK-MEL-5 melanoma = test system: SK-MEL-5 melanoma
UACC-62 melanoma = test system: UACC-62 melanoma
LOX IMVI melanoma = test system: LOX IMVI melanoma
SK-MEL-28 melanoma = test system: SK-MEL-28 melanoma
MDA-MB-231 breast = test system: MDA-MB-231 breast

Measured: growth

CN1C(=O)CNC(=O)[C@H](NC(=O)c2nc3ccccc3cc2O)CSSC[C@H]1C(=O)NCCc1nc2ccccc2cc1O
inactive: DU-145 prostate 38.6% | MALME-3M melanoma 110% | RXF 393 renal 100% | SF-268 CNS 46.4% | SF-295 CNS 68.3% | SF-539 CNS 94.2% | UACC-257 melanoma 79.2% | HCT-15 colon 99.7% | HT29 colon 17.6% | SNB-75 CNS 129% | SNB-19 CNS 87% | U251 CNS 71.4% | PC-3 prostate 55.7% | SK-MEL-5 melanoma 38% | UACC-62 melanoma 34.9% | SK-MEL-28 melanoma 62.8%
active: K-562 leukemia 5.35% | M14 melanoma 6.87% | LOX IMVI melanoma -11.5%

CC/C=C\C[C@@H](O)C/C=C1/C(=O)C=C[C@H]1C/C=C\CCCC(=O)OC
active: K-562 leukemia 2.65% | RXF 393 renal -16.8% | SF-268 CNS 0.223% | M14 melanoma -1.62% | HCT-15 colon -31.3% | HT29 colon -58.5% | U251 CNS 8.72% | PC-3 prostate -21.1% | SK-MEL-5 melanoma -82.2% | UACC-62 melanoma -50.6% | LOX IMVI melanoma -69% | SK-MEL-28 melanoma -32.8%
inactive: DU-145 prostate 28.7% | MALME-3M melanoma 10.4% | SF-295 CNS 80.9% | SF-539 CNS 10.4% | UACC-257 melanoma 56.5% | SNB-75 CNS 90.8% | SNB-19 CNS 33.7%

O=C1/C(=C/c2ccc(F)cc2)Sc2c(Br)cccc21
inactive: DU-145 prostate 99.7% | K-562 leukemia 80% | MALME-3M melanoma 99.9% | RXF 393 renal 85.8% | SF-268 CNS 79% | SF-295 CNS 87.3% | SF-539 CNS 75.5% | UACC-257 melanoma 85.9% | M14 melanoma 92.8% | HCT-15 colon 75.8% | HT29 colon 100% | SNB-75 CNS 87.7% | SNB-19 CNS 95.6% | U251 CNS 70.4% | PC-3 prostate 70.4% | SK-MEL-5 melanoma 88.1% | UACC-62 melanoma 55.7% | LOX IMVI melanoma 82% | SK-MEL-28 melanoma 110%

O=C(O)CCC/C=C\C[C@H]1C=CC(=O)/C1=C/C[C@@H](O)CCc1cccc(C(F)(F)F)c1
active: K-562 leukemia 3.71% | RXF 393 renal -65.7% | SF-268 CNS 3.06% | SF-295 CNS -40.4% | SF-539 CNS -1.94% | UACC-257 melanoma -5.2% | M14 melanoma -16.2% | HCT-15 colon -55.8% | HT29 colon -8.89% | SNB-19 CNS 7.63% | U251 CNS -71.1% | PC-3 prostate -19.3% | SK-MEL-5 melanoma -85.9% | UACC-62 melanoma -62.2% | LOX IMVI melanoma -60.9% | SK-MEL-28 melanoma -43.6%
inactive: DU-145 prostate 13.6% | MALME-3M melanoma 79.1% | SNB-75 CNS 72.8%

N#CC1=C(N)Oc2c(sc3c(Br)cccc23)C1c1ccc([N+](=O)[O-])cc1 (stereo unspecified)
active: DU-145 prostate 8.77% | K-562 leukemia 7.66% | SF-295 CNS -5.7% | SF-539 CNS -18% | M14 melanoma 3.87% | HCT-15 colon 7.43% | HT29 colon 2.5% | SK-MEL-5 melanoma 0.865% | LOX IMVI melanoma -11.3%
inactive: MALME-3M melanoma 93.2% | RXF 393 renal 17.6% | SF-268 CNS 13.5% | UACC-257 melanoma 87.1% | SNB-75 CNS 25.8% | SNB-19 CNS 30.8% | U251 CNS 14.6% | PC-3 prostate 13.6% | UACC-62 melanoma 15.2% | SK-MEL-28 melanoma 61.4%

COc1ccc(C2=Nn3c(nnc3-c3cc(Cl)cc(Cl)c3Cl)SC2)cc1
inactive: MALME-3M melanoma 37.2% | MDA-MB-231 breast 10.3% | RXF 393 renal 14.4% | SF-268 CNS 22.6% | UACC-257 melanoma 37% | HCT-15 colon 12.1% | SNB-19 CNS 14.3% | U251 CNS 18.5% | PC-3 prostate 18.1% | UACC-62 melanoma 41.1% | LOX IMVI melanoma 23.7% | SK-MEL-28 melanoma 47.7%
active: DU-145 prostate 6.93% | K-562 leukemia 2.96% | SF-295 CNS 0.025% | SF-539 CNS -8.32% | M14 melanoma -45.3% | SK-MEL-5 melanoma -13.5%

CCCCC[C@H](O)C/C=C1/C(=O)C=C[C@@H]1C/C=C\CCCC(=O)O
inactive: DU-145 prostate 67.8% | K-562 leukemia 30.1% | MALME-3M melanoma 116% | RXF 393 renal 87.9% | SF-268 CNS 67% | SF-295 CNS 93.7% | SF-539 CNS 92.8% | UACC-257 melanoma 85.8% | M14 melanoma 70.1% | HCT-15 colon 69.5% | HT29 colon 59.8% | SNB-75 CNS 79.1% | SNB-19 CNS 83.4% | U251 CNS 43.8% | PC-3 prostate 78.4% | SK-MEL-5 melanoma 82.8% | UACC-62 melanoma 60.9% | SK-MEL-28 melanoma 66.4%
active: LOX IMVI melanoma 6.2%

O=C(O)c1cn(C2CC2)c2cc(N3CCN(C(=O)Nc4nc(-c5ccc(Cl)cc5)cs4)CC3)c(F)cc2c1=O
active: K-562 leukemia 8.49% | MALME-3M melanoma -20.2% | SF-295 CNS -3.25% | UACC-257 melanoma -12.5% | HCT-15 colon 7.05% | HT29 colon 5.06% | SNB-75 CNS 9.36% | PC-3 prostate -2.99% | SK-MEL-5 melanoma -60.3% | UACC-62 melanoma -4.17% | LOX IMVI melanoma -66.8%
inactive: DU-145 prostate 11.4% | RXF 393 renal 41.6% | SF-268 CNS 20.6% | SF-539 CNS 14.7% | M14 melanoma 18.2% | SNB-19 CNS 23.9% | U251 CNS 10.8% | SK-MEL-28 melanoma 39.4%
